Experimental data reported in PubChem BioAssay (NCI).
About 83,000 compounds went through this panel and 20% of them were active in at least one assay; those are over-represented in the sample as a whole.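 Values shown are percent growth following 48 h exposure of cells in 96-well plates to a single concentration of compound; below 10 was considered active.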 Activity calls are given as the source filed them.

Experiments:
Test in all cases: NCI-60 one-dose screen, 48 h (100 = growth as untreated, 0 = no growth, -100 = all killed)
Conditions in all cases: 10 µM unless noted
SR leukemia = test system: SR leukemia
RPMI-8226 leukemia = test system: RPMI-8226 leukemia
OVCAR-8 ovarian = test system: OVCAR-8 ovarian
IGROV1 ovarian = test system: IGROV1 ovarian
OVCAR-3 ovarian = test system: OVCAR-3 ovarian
HS 578T breast = test system: HS 578T breast
NCI/ADR-RES ovarian = test system: NCI/ADR-RES ovarian
OVCAR-4 ovarian = test system: OVCAR-4 ovarian
SK-OV-3 ovarian = test system: SK-OV-3 ovarian
OVCAR-5 ovarian = test system: OVCAR-5 ovarian

Measured: growth

CCN(CC)c1ccc(/C=N/N=C(N)N)cc1
inactive: SR leukemia 27.6% | OVCAR-8 ovarian 62.6% | IGROV1 ovarian 63.3% | HS 578T breast 55.3% | NCI/ADR-RES ovarian 93%
active: RPMI-8226 leukemia 3.74% | OVCAR-3 ovarian 4.63%

CC1=C(O)C(=O)CC1
inactive: SR leukemia 78.4% | RPMI-8226 leukemia 110% | OVCAR-8 ovarian 101% | OVCAR-4 ovarian 105% | SK-OV-3 ovarian 107% | IGROV1 ovarian 107% | OVCAR-3 ovarian 115% | HS 578T breast 107% | NCI/ADR-RES ovarian 106%

Clc1ccc(-c2nc(-c3cccs3)no2)cc1
inactive: SR leukemia 101% | RPMI-8226 leukemia 95.3% | OVCAR-8 ovarian 101% | IGROV1 ovarian 77.1% | OVCAR-3 ovarian 103% | HS 578T breast 99.5% | NCI/ADR-RES ovarian 103%

COc1cc(C2CC(=O)Nc3c2cnn3C)cc(OC)c1OC (stereo not given)
inactive: SR leukemia 103% | RPMI-8226 leukemia 112% | OVCAR-8 ovarian 103% | SK-OV-3 ovarian 95.1% | IGROV1 ovarian 108% | OVCAR-3 ovarian 106% | NCI/ADR-RES ovarian 105%

Cc1ccc(C(=O)CC(=O)C(F)(F)C(F)(F)C(F)(F)F)s1
inactive: SR leukemia 99.5% | RPMI-8226 leukemia 102% | OVCAR-8 ovarian 104% | OVCAR-5 ovarian 96.1% | SK-OV-3 ovarian 104% | IGROV1 ovarian 108% | OVCAR-3 ovarian 107% | NCI/ADR-RES ovarian 105%

COc1cc(C)c(Cl)cc1C1=NN(c2ccc(S(N)(=O)=O)cc2)C(/C=C/c2ccccc2)C1 (stereo not given)
inactive: SR leukemia 66.7% | RPMI-8226 leukemia 35.8% | OVCAR-8 ovarian 31.7% | OVCAR-4 ovarian 28.1% | IGROV1 ovarian 45.8% | OVCAR-3 ovarian 51.7%

CC(NC(=O)c1ccccc1)C(=O)Nc1ccccc1 (stereo not given)
inactive: SR leukemia 89.9% | OVCAR-8 ovarian 103% | OVCAR-5 ovarian 107% | OVCAR-4 ovarian 114% | SK-OV-3 ovarian 113% | IGROV1 ovarian 128% | OVCAR-3 ovarian 135% | HS 578T breast 114% | NCI/ADR-RES ovarian 108%

CS(=O)(=O)c1ccc(C(=O)Nc2ccc(Cl)c(-c3ccccn3)c2)c(Cl)c1
active: SR leukemia 9.7% | OVCAR-3 ovarian -11.1%
inactive: OVCAR-8 ovarian 23.3% | OVCAR-5 ovarian 33.6% | OVCAR-4 ovarian 26.8% | SK-OV-3 ovarian 19.2% | IGROV1 ovarian 25.2% | HS 578T breast 51.1% | NCI/ADR-RES ovarian 11.1%

Cc1[nH]c2ccccc2c1C1=CC(=O)C=CC1=O
inactive: SR leukemia 12.2% | OVCAR-8 ovarian 89.3% | OVCAR-5 ovarian 103% | OVCAR-4 ovarian 85.6% | SK-OV-3 ovarian 120% | IGROV1 ovarian 79.6% | OVCAR-3 ovarian 36.7% | HS 578T breast 99.7% | NCI/ADR-RES ovarian 77%

CC(C)(C)c1cc(C[P+](c2ccccc2)(c2ccccc2)c2ccccc2)cc(C(C)(C)C)c1O
inactive: OVCAR-5 ovarian 20.8% | OVCAR-4 ovarian 16.2% | IGROV1 ovarian 12.1% | OVCAR-3 ovarian 13.8% | HS 578T breast 16.2% | NCI/ADR-RES ovarian 73.2%
active: SR leukemia -22.3% | RPMI-8226 leukemia -35% | SK-OV-3 ovarian -0.717%

O=C(O)C(CCc1ccccc1)NCc1ccccc1 (stereo not given)
inactive: SR leukemia 106% | OVCAR-8 ovarian 106% | OVCAR-5 ovarian 93.5% | OVCAR-4 ovarian 78.5% | SK-OV-3 ovarian 98.5% | IGROV1 ovarian 101% | OVCAR-3 ovarian 100% | HS 578T breast 99.4% | NCI/ADR-RES ovarian 93.7%

CC(C)(C)OC[C@@H]1N=C(c2ccc(Br)cc2)Nc2nc3ccccn3c2C1=O
inactive: SR leukemia 35.4% | OVCAR-8 ovarian 79.5% | OVCAR-5 ovarian 105% | OVCAR-4 ovarian 82.3% | SK-OV-3 ovarian 64.3% | IGROV1 ovarian 40.7% | OVCAR-3 ovarian 34.2% | HS 578T breast 65.2% | NCI/ADR-RES ovarian 39.7%

CC(C)c1ccc(-c2cnc3nonc3n2)cc1
inactive: OVCAR-8 ovarian 36.6% | OVCAR-5 ovarian 37.6% | OVCAR-4 ovarian 59.5% | SK-OV-3 ovarian 82.4% | IGROV1 ovarian 54.4% | OVCAR-3 ovarian 15.6% | HS 578T breast 77.6% | NCI/ADR-RES ovarian 19.9%
active: SR leukemia 6.91%

CCCCCc1c(C)[nH]c(/C=C2\N=C(c3ccc[nH]3)C=C2Oc2ccc(OC)cc2)c1C
active: SR leukemia -9.14% [100 µM] | RPMI-8226 leukemia -37.7% [100 µM] | OVCAR-5 ovarian -65.3% [100 µM] | OVCAR-4 ovarian -99.7% [100 µM] | SK-OV-3 ovarian -63.2% [100 µM] | IGROV1 ovarian -70.6% [100 µM] | OVCAR-3 ovarian -95% [100 µM] | HS 578T breast 0.631% [100 µM] | NCI/ADR-RES ovarian -78% [100 µM]

O=C(Cc1ccc([N+](=O)[O-])cc1)Oc1ccccc1
inactive: SR leukemia 96.7% | OVCAR-8 ovarian 107% | OVCAR-5 ovarian 115% | OVCAR-4 ovarian 111% | SK-OV-3 ovarian 110% | IGROV1 ovarian 123% | OVCAR-3 ovarian 119% | HS 578T breast 109% | NCI/ADR-RES ovarian 113%

Clc1ccc(-c2cnc3nonc3n2)s1
inactive: SR leukemia 38.4% | OVCAR-8 ovarian 67.3% | OVCAR-5 ovarian 91.5% | OVCAR-4 ovarian 89.9% | SK-OV-3 ovarian 98.1% | IGROV1 ovarian 71.3% | OVCAR-3 ovarian 23.1% | HS 578T breast 90.3% | NCI/ADR-RES ovarian 98.5%

O=[N+]([O-])c1ccc(N/N=C/c2ccccc2O)nc1
inactive: SR leukemia 14.8% | OVCAR-8 ovarian 24.3% | OVCAR-5 ovarian 60.9% | OVCAR-4 ovarian 39.3% | SK-OV-3 ovarian 32.7% | IGROV1 ovarian 18.6% | OVCAR-3 ovarian 69.1% | HS 578T breast 79.7% | NCI/ADR-RES ovarian 21.3%

CCN(CC)c1ccc(/C=N/NC(=O)c2ccc(S(C)(=O)=O)cc2)c(O)c1
active: SR leukemia 9.02%
inactive: OVCAR-8 ovarian 16.8% | OVCAR-5 ovarian 32.5% | OVCAR-4 ovarian 34.7% | SK-OV-3 ovarian 39% | IGROV1 ovarian 21.2% | OVCAR-3 ovarian 33.4% | HS 578T breast 68% | NCI/ADR-RES ovarian 17.8%

Cc1c(C(N)=O)sc2ncn(CC(=O)NN=C3CCCCC3)c(=O)c12
inactive: SR leukemia 82.9% | OVCAR-8 ovarian 110% | OVCAR-5 ovarian 104% | OVCAR-4 ovarian 110% | SK-OV-3 ovarian 110% | IGROV1 ovarian 135% | OVCAR-3 ovarian 107% | HS 578T breast 108% | NCI/ADR-RES ovarian 100%

O=c1c2cc(Br)cc(Br)c2nc(-c2ccc(Cl)cc2)n1/N=C/c1cccc(F)c1
inactive: SR leukemia 62.7% | OVCAR-8 ovarian 29.4% | OVCAR-5 ovarian 61% | SK-OV-3 ovarian 52% | IGROV1 ovarian 33.1% | OVCAR-3 ovarian 49.8% | HS 578T breast 35.2% | NCI/ADR-RES ovarian 40.3%
active: OVCAR-4 ovarian -11%

O=S(=O)(Cc1ccc(Cl)cc1Cl)c1ccc(Cl)cc1
inactive: SR leukemia 24.3% | OVCAR-8 ovarian 31.9% | OVCAR-5 ovarian 53.9% | OVCAR-4 ovarian 69.5% | IGROV1 ovarian 36.1% | HS 578T breast 63.3%
active: SK-OV-3 ovarian 9.24% | OVCAR-3 ovarian 1.54% | NCI/ADR-RES ovarian -8.57%

CN1C(=O)C(C2=NNC(c3ccccc3C(=O)O)C2)C(=O)N(C)C1=O (stereo not given)
inactive: SR leukemia 101% | OVCAR-8 ovarian 103% | OVCAR-5 ovarian 94.6% | OVCAR-4 ovarian 99% | SK-OV-3 ovarian 90.9% | IGROV1 ovarian 106% | OVCAR-3 ovarian 110% | HS 578T breast 93.6% | NCI/ADR-RES ovarian 108%

Clc1nnc2c3ccccc3ccn12
inactive: SR leukemia 106% | OVCAR-8 ovarian 99.1% | OVCAR-5 ovarian 103% | OVCAR-4 ovarian 111% | SK-OV-3 ovarian 95.1% | IGROV1 ovarian 113% | OVCAR-3 ovarian 112% | HS 578T breast 103% | NCI/ADR-RES ovarian 112%

OC(CCCCCCCCC(O)CN1CCc2ccccc2C1)CN1CCc2ccccc2C1 (stereo not given)
inactive: SR leukemia 104% | OVCAR-8 ovarian 104% | OVCAR-5 ovarian 102% | OVCAR-4 ovarian 96.2% | SK-OV-3 ovarian 105% | IGROV1 ovarian 95.1% | OVCAR-3 ovarian 107% | HS 578T breast 108% | NCI/ADR-RES ovarian 98.1%

CCN1C(=O)N(CC)C2C1NC(=O)N2/N=C/C=C/c1ccccc1 (stereo not given)
inactive: SR leukemia 20.3% | OVCAR-8 ovarian 60.5% | OVCAR-5 ovarian 80.1% | OVCAR-4 ovarian 64.4% | SK-OV-3 ovarian 36.7% | IGROV1 ovarian 53.2% | HS 578T breast 34.8% | NCI/ADR-RES ovarian 38.7%
active: OVCAR-3 ovarian 7.58%

O=C(CSc1nnc(Cc2ccccc2Nc2c(Cl)cccc2Cl)n1-c1ccccc1)N1N=C(c2ccc3ccccc3c2)CC1c1ccc(Cl)cc1 (stereo not given)
inactive: SR leukemia 97.2% | OVCAR-8 ovarian 107% | OVCAR-5 ovarian 99.8% | OVCAR-4 ovarian 88.7% | SK-OV-3 ovarian 93.8% | IGROV1 ovarian 89.5% | OVCAR-3 ovarian 104% | HS 578T breast 111% | NCI/ADR-RES ovarian 101%

CS(=O)(=O)c1ccc(Cl)c([N+](=O)[O-])c1
inactive: SR leukemia 18.6% | OVCAR-8 ovarian 107% | OVCAR-5 ovarian 108% | OVCAR-4 ovarian 111% | SK-OV-3 ovarian 104% | IGROV1 ovarian 38.5% | HS 578T breast 73.3% | NCI/ADR-RES ovarian 101%
active: OVCAR-3 ovarian 9.6%

S=C(Nc1ccc(Cl)cc1)Nc1ccc(Cl)cc1 (tested in a mixture with another compound)
inactive: OVCAR-5 ovarian 12.5% | OVCAR-4 ovarian 10.5% | IGROV1 ovarian 16.2% | HS 578T breast 17.4%
active: SR leukemia 5.29% | OVCAR-8 ovarian 1.13% | SK-OV-3 ovarian -0.571% | OVCAR-3 ovarian 5.45%

CC(=O)C1CCC2C3CC(C)=C4CC(O)CCC4(C)C3CCC12C (stereo not given)
inactive: SR leukemia 89.9% | OVCAR-8 ovarian 106% | OVCAR-5 ovarian 112% | OVCAR-4 ovarian 93.4% | SK-OV-3 ovarian 112% | IGROV1 ovarian 104% | OVCAR-3 ovarian 113% | HS 578T breast 103% | NCI/ADR-RES ovarian 101%
